The subject of assay [1] is Zika virus NS2B-NS3 protease (unlinked complex). Description: Primary screen GU Rhodamine qHTS for Zika virus inhibitors: Unlinked NS2B-NS3 protease assay (AID 1347159). Further: nearly all actives have a fitted effect of over 60% in size. The gist of the method: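 Enzyme 25 nM in Tris-HCl pH 8.0 + 0.01% Tween 20; compounds up to 114 microM, 15 min RT dark; + Rhod110 substrate 1.5 microM; read t0 and 15 min; delta fluorescence → % inhibition → 4-parameter Hill fit.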

Assay [2] deals with Zika virus NS2B-NS3 protease (linked construct). Description: Primary screen NINDS Rhodamine qHTS for Zika virus inhibitors (AID 1347160). Further: nearly all actives have a fitted effect of over 55% in size. Put shortly:
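Enzyme (25 nM, linked NS2B-NS3) was preincubated 15 min with compound in 10 mM Tris-HCl pH 8.0, 0.01% Tween 20. Rhodamine110 substrate (1.5 microM) was then added and fluorescence read at start and after 15 min.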
In general terms: qHTS replaces the single test concentration by a dilution series.

Structures are written as SMILES. Results filed as inconclusive are left out. Values without a mark were called inactive. Calls of active or inactive are those of the source. The call rests on the fitted dose curve; in most records, active means well fitted inhibition curve with a large enough effect; inconclusive means small, poorly fitted or top-dose-only effect; inactive means no such curve, though single readings can be large or run the other way.
On the % scale 0 is the no-effect control and ±100 the full control effect.

As to `CC12CCC3c4ccc(OC5OC(C(=O)O)C(O)C(O)C5O)cc4CCC3C1CCC2O` (centres undefined), the Potency entry in assay [1] and in assay [2] was “inactive” throughout.

On to `O=C(O)c1cccc(S(=O)(=O)N2CCc3ccccc3C2)c1`, for which the Potency entry in assay [1] and in assay [2] was “inactive” each time.

`C=CC(C)(O)C(O)CC1C(C)(O)C(O)C(O)C2C(C)(C)CCCC21C` (centres undefined): the Potency result in assay [1] and in assay [2] was “inactive” throughout.

As for `CC1C(=O)CC2C3CCC(C(=O)O)C12CC3(C)CO` (centres undefined), the Potency result in assay [1] and in assay [2] was “inactive” each time.

With `C[C@H](N)C(=O)N[C@@H](Cc1ccc(O)cc1)C(=O)N1CCC[C@H]1C(=O)NCC(=O)N[C@@H](CCCCN)C(=O)N[C@@H](Cc1ccccc1)C(N)=O`, the activity change, negative = inhibition in assay [1] was 124% [at 19.1 µM]; in assay [2] it was 9.61% [at 10.7 µM].

With `COC(=O)CCc1cc2ccoc2c(OC)c1O[C@@H]1O[C@H](CO)[C@@H](O)[C@H](O)[C@H]1O`, the Potency result in assay [1] and in assay [2] was “inactive” in each case.

In the case of `CC(=O)N1CCN(Cc2ccc([C@H](C)Nc3nccc(N4C(=O)OC[C@@H]4C(C)C)n3)cc2)CC1`, the Potency entry in assay [1] and in assay [2] was “inactive” throughout.

For the origin of these results see PubChem BioAssay (NCATS).
